Hit rate of the full screen: of about 5,500 compounds, about 2,000 (36%) were called active. About 18% were inconclusive and are not listed. No stated cut-off is given here; in the data, active means normalized growth mostly below about 0.91 (no sharp cut-off); inconclusive means no clear call, values can overlap the other calls; inactive means mostly above about 0.92. The list shows a part of the results.
Assay: chemical genetic growth profiling, strain panel (AID 1159580);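 further: tested at 20 µM; growth read once vehicle control cultures reached saturation at 30 °C; 1 = growth at the plate median or of vehicle wells; lower values mean less growth of the strain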
Details: S. cerevisiae deletion strains, growth OD

Measured: normalized growth

CCC(COC(=O)c1cc(OC)c(OC)c(OC)c1)(c1ccccc1)N(C)C (stereo not given)
inactive: locus YAL021C, strain ccr4, hits give low values 0.969 | locus YAL026C, strain drs2, hits give low values 0.994 | locus YAL030W, strain snc1, hits give low values 0.985 | locus YBL061C, strain skt5, hits give low values 0.993 | locus YBR009C, strain hhf1, hits give low values 1.01 | locus YBR023C, strain chs3, hits give low values 0.98 | locus YBR171W, strain sec66, hits give low values 0.961 | locus YBR231C, strain swc5, hits give low values 0.985 | locus YBR279W, strain paf1, hits give low values 0.975 | locus YCL011C, strain gbp2, hits give low values 0.969 | locus YCL016C, strain dcc1, hits give low values 0.99 | locus YCL061C, strain MRC1, hits give low values 0.987 | locus YCL069W, strain vba3, hits give low values 0.988 | locus YCR088W, strain abp1, hits give low values 0.979 | locus YDL005C, strain med2, hits give low values 0.977 | locus YDL040C, strain nat1, hits give low values 0.978 | locus YDR001C, strain nth1, hits give low values 0.974 | locus YDR069C, strain doa4, hits give low values 0.992 | locus YDR137W, strain rgp1, hits give low values 0.925 | locus YDR159W, strain sac3, hits give low values 0.986 | locus YDR195W, strain ref2 0.984 | locus YDR297W, strain sur2, hits give low values 0.971 | locus YDR334W, strain swr1, hits give low values 0.938 | locus YDR335W, strain msn5, hits give low values 0.969 | locus YDR392W, strain spt3, hits give low values 0.753 | locus YEL003W, strain gim4, hits give low values 0.967 | locus YEL037C, strain rad23, hits give low values 0.983 | locus YEL061C, strain CIN8 (second series), hits give low values 0.985 | locus YER015W, strain faa2, hits give low values 0.986 | locus YER016W, strain bim1, hits give low values 0.983 | locus YER111C, strain swi4, hits give low values 0.983 | locus YER155C, strain BEM2 (second series), hits give low values 0.97 | locus YFR010W, strain ubp6, hits give low values 0.984 | locus YGL167C, strain pmr1, hits give low values 0.976 | locus YGL173C, strain kem1, hits give low values 0.985 | locus YGL227W, strain vid30, hits give low values 0.99 | locus YGL240W, strain doc1, hits give low values 0.972 | locus YGL253W, strain hxk2, hits give low values 0.994 | locus YHR013C, strain ard1, hits give low values 0.937 | locus YHR027C, strain rpn1, hits give low values 0.969 | locus YHR030C, strain SLT2, hits give low values 0.976 | locus YHR079C, strain IRE1, hits give low values 0.985 | locus YHR142W, strain chs7, hits give low values 0.952 | locus YJL092W, strain hpr5, hits give low values 0.973 | locus YJL095W, strain BCK1 (second series), hits give low values 0.981 | locus YJL095W, strain BCK1, hits give low values 0.98 | locus YJL115W, strain asf1, hits give low values 0.957 | locus YJL129C, strain trk1, hits give low values 0.938 | locus YJL154C, strain vps35, hits give low values 0.979 | locus YJL164C, strain tpk1, hits give low values 0.966 | locus YJL166W, strain qcr8, hits give low values 0.969 | locus YJL187C, strain SWE1, hits give low values 0.988 | locus YJR066W, strain TOR1, hits give low values 0.924 | locus YKL160W, strain elf1, hits give low values 0.959 | locus YKR026C, strain gcn3, hits give low values 0.983 | locus YKR091W, strain srl3, hits give low values 0.976 | locus YLL001W, strain dnm1, hits give low values 0.985 | locus YLL026W, hits give low values 0.975 | locus YLL041C, strain sdh2, hits give low values 0.964 | locus YLR027C, strain aat2, hits give low values 0.974 | locus YLR113W, strain HOG1, hits give low values 0.995 | locus YLR221C, strain rsa3, hits give low values 0.951 | locus YLR258W, strain gsy2, hits give low values 0.991 | locus YLR262C, strain YPT6 (second series), hits give low values 0.933 | locus YLR320W, strain mms22, hits give low values 0.942 | locus YLR342W, strain FKS1, hits give low values 0.983 | locus YLR357W, strain rsc2, hits give low values 0.966 | locus YLR370C, strain arc18, hits give low values 0.997 | locus YLR384C, strain iki3, hits give low values 0.976 | locus YML120C, strain ndi1, hits give low values 0.957 | locus YMR058W, strain fet3, hits give low values 0.979 | locus YMR125W, strain sto1, hits give low values 0.97 | locus YMR129W, hits give low values 0.978 | locus YMR205C, strain PFK2, hits give low values 1.02 | locus YMR231W, strain pep5, hits give low values 0.999 | locus YNL071W, strain lat1, hits give low values 0.921 | locus YNL183C, strain NPR1, hits give low values 0.939 | locus YNL209W, strain ssb2, hits give low values 0.98 | locus YNL248C, strain rpa49, hits give low values 0.945 | locus YNL322C, strain KRE1 (second series), hits give low values 0.972 | locus YNR049C, strain mso1, hits give low values 0.973 | locus YOR001W, strain rrp6, hits give low values 0.913 | locus YOR070C, strain gyp1, hits give low values 0.978 | locus YOR080W, strain dia2, hits give low values 0.977 | locus YOR083W, strain WHI5, hits give low values 0.952 | locus YOR106W, strain vam3, hits give low values 0.957 | locus YOR231W, strain MKK1, hits give low values 0.988 | locus YOR265W, strain rbl2, hits give low values 0.976 | locus YOR270C, strain vph1, hits give low values 0.955 | locus YOR290C, strain snf2, hits give low values 0.925 | locus YPL051W, strain arl3, hits give low values 0.954 | locus YPL078C, strain atp4, hits give low values 0.946 | locus YPL106C, strain sse1, hits give low values 0.941 | locus YPL240C, strain hsp82, hits give low values 0.961 | locus YPL256C, strain CLN2, hits give low values 0.966

Reference: PubChem BioAssay AID1159580 (chemical genetic matrix, 2015)
